# Screening results from PubChem.
# HEK cytotox: cytotoxic compounds in HEK 293 cells | HEK 293 viability, ATP luminescence (CellTiter-Glo), 48-72 h | AID 1345083 | 6.6% of 94,000 active | Potency, µM (titrated, usually from 115 µM), for the others: at the top dose activity change, negative = cytotoxicity, most hits filed as inhibitors; further: nearly all actives have a fitted effect of over 60% in size
#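 Cytotoxicity was scored by loss of ATP-coupled luminescence (CellTiter-Glo) in HEK 293 cells. Compound treatment ran 48 or 72 hr at 37 degree Celsius, 5% CO2, 95% humidity.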
# HEK293 viab: reduces viability of HEK-293 SNCA reporter cells. HEK-293-SNCA-luc viability, GF-AFC fluorescence, 24 h. Potency, µM (titrated, usually from 57.1 µM), for inactives: top-dose activity change, negative = cytotoxicity, usual class: cytotoxic. 0.12% of 150,000 active;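 further: 0% = DMSO-treated cells and -100% = medium-only wells without cells; nearly all actives have a fitted effect of over 30% in size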
#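 Cytotoxicity counterscreen: after 24 h compound treatment of genome-edited SNCA-luciferase HEK-293 cells, live-cell protease substrate GF-AFC read by fluorescence after 30 min; activity scaled between DMSO (0%) and medium-only (-100%), curves Hill-fitted.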
# FLuc inh: inhibitors of firefly (Photinus pyralis) luciferase | Potency, µM (doses to about 115 µM), hits mostly inhibitors | 2.5% of 76,000 active | P08659 | purified P. pyralis luciferase, luminescence, biochemical; further: nearly all actives have a fitted effect of over 65% in size
# Target sequence (P08659 whole entry, looked up): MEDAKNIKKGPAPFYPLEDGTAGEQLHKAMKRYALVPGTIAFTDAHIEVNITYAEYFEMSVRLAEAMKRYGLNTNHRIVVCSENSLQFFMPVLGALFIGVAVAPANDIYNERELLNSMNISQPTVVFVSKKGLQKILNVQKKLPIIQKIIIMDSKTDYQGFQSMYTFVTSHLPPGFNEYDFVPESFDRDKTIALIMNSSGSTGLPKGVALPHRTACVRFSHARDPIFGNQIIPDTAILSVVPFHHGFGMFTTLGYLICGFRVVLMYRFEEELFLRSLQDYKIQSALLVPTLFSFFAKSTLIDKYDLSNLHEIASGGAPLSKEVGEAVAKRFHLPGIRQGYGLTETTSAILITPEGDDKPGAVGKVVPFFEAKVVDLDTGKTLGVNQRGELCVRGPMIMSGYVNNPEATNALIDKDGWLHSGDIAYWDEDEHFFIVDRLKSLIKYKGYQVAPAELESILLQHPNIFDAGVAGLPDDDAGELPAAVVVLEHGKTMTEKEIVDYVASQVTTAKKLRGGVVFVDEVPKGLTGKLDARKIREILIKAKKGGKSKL
#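 Luminescence read by CCD imaging after purified firefly luciferase (10nM final) was added to substrate buffer holding 10uM D-luciferin and 10uM ATP, pH 7.5, pre-dosed with compound.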
# SNCA expr inh: inhibitors of alpha-synuclein (SNCA) gene expression | HEK-293 SNCA-luciferase knock-in, luminescence, 24 h | Potency, µM (top dose mostly 57.2 µM), inactives show at the highest dose activity change, negative = inhibition, usual class: inhibitors | 0.17% of 140,000 active | AID 1671194;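 further: plate controls were DMSO cells for no effect and cell-free wells for full effect; nearly all actives have a fitted effect of over 45% in size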
# NPR1 antag: blocks ANP-stimulated signaling of human Npr1 receptor; HEK293 hNpr1 GloSensor cGMP, ANP-stimulated luminescence; Potency, µM (series often up to 46.3 µM), for the others: top-dose activity change, negative = inhibition, actives largely listed as inhibitors; P16066; 1.6% of 76,000 active; calls by dose curve; further: nearly all actives have a fitted effect of over 60% in size
#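 Compound pre-incubated 30 min at room temperature on GloSensor-loaded HEK293 cells stably carrying hNpr1 and the pGS-40F cGMP biosensor. Stimulation uses hNppA at 0.1 nM final; luminescence is taken at baseline and 20 min post-agonist.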
# NIH3T3 tox: NIH 3T3 cell cytotoxicity; 4.3% of 94,000 active; AID 1345082; NIH 3T3 viability, CellTiter-Glo ATP luminescence, 48-72 h; Potency, µM (highest dose often 96.7 µM), without a hit: at the highest dose activity change, negative = cytotoxicity, hits mostly inhibitors; further: nearly all actives have a fitted effect of over 55% in size
#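 NIH 3T3 cells at 400 cells/well received 23 nL of compound by pintool and were incubated 48 or 72 h at 37 °C. Viability was read as ATP-coupled CellTiter-Glo luminescence.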
# Starred values were filed as active, the others as inactive; i = inactive; ? = inconclusive; / = not tested or not shown; ! = not active in a repeat; [ ] = another dose, or the depositor's remark. Shown are actives, neighbours in structure and some others; about 7.4% of the full set was active somewhere. Unless noted, the call rests on the fitted dose curve; in most records, active means well fitted curve in the direction sought with a large enough effect; inconclusive means small, poorly fitted or top-dose-only effect, or another doubt; inactive means no such curve, though single readings can be large; an effect the other way counts as inactive or inconclusive. Unless noted, on the % scale 0 is the no-effect control and ±100 the full control effect; potency means the concentration at half of the fitted maximal effect.
SMILES,HEK cytotox,HEK293 viab,FLuc inh,SNCA expr inh,NPR1 antag,NIH3T3 tox
Cc1cc(N2CCC3(CCCN(CC4CCC4)C3=O)C2)nc2ccccc12 (stereo unspecified),32µM*,?,i,?,-1%,?
CN1CCN(C(=O)c2ccc3nnc(-c4cccc(C(F)(F)F)c4)n3c2)CC1,5%,-1%,/,-9%,/,-16%
Cc1cccc(NC(=O)c2ccc3c(c2)N(C)C2CCCCCN2C3=O)c1 (stereo unspecified),?,11%[12.5 µM],35µM*,174%,-1%,?
COc1ccc(Cc2nnc3ccc(C(=O)N4CCN(Cc5ccccc5)CC4)cn23)cc1,?,1%,/,2%,/,?
CC(C)NC(=O)c1nc(-c2cccc(C(F)(F)F)c2)c2ccccn12,79µM*,6%,i,-4%,13%,89µM*
Cc1ccc(Nc2ccnc(N3CCC(NC(=O)c4ccc(C)cc4)CC3)n2)cc1,?,-26%,/,19%,/,?
CC1(C(=O)N2CCCC2)CCCc2cnc(Nc3ccccc3)nc21 (stereo unspecified),?,-19%[87.6 µM],i,-13%[87.6 µM],2%[70.6 µM],-24%[138 µM]
O=C(Nc1cc(F)c(F)c(F)c1)N1CCC(OC2CCN(Cc3ccccc3)CC2)CC1,?,-9%,i,-25%,-16%,35µM*
O=C(C1CCCN1C(=O)c1ccccc1F)N1CCC(c2nc3ccncc3[nH]2)CC1 (stereo unspecified),i,-1%,/,-4%,/,-5%
CN(C)c1cccc(-c2nccc3c(=O)cc(N(C)C4CCOCC4)oc23)c1,-9%[172 µM],8%[87.6 µM],i,?,-1%[70.6 µM],?
CC(=O)N1CCN(C[C@@H]2C=C(C)[C@H](Cc3nnc(-c4cccnc4)o3)C[C@H]2C(C)C)CC1,?,-15%,i,5%,0%,?
O=C1NC(=NC2CCCC2)C2(CCN(Cc3ccccc3)C2)N1c1cccnc1 (stereo unspecified),0%,-2%,/,2%,/,?
Cc1ccc(CCN2CCCC23Cc2ccccc2CNC3=O)cc1 (stereo unspecified),?,3%,/,11%,/,?
CC(=O)N(C1CCOCC1)C1CCN(S(=O)(=O)c2ccc(Cl)c(C)c2)CC1,1%,-8%,/,-21%,/,-7%
CCCCCNC(=O)CNC(=O)c1cccc(-c2ccsc2)c1,-21%,12%,/,-3%,/,-31%
O=C(c1ccccc1)N1CCC(n2cc(-c3nc(-c4ccccc4)no3)nn2)C1 (stereo unspecified),?,10%,?,4%,13µM*,?
Cc1nc2cnccn2c1C(=O)N1CCOCC1,i,/,/,/,/,-4%[138 µM]
CC(C)CNC(=O)N1CC(Oc2ccc(-c3nc(-c4ccccc4)no3)cc2)C1,?,-1%,i,5%,0.5µM*,-27%
COc1ccc(-c2cc(-c3ccc([S+](C)(=O)[O-])cc3)cn3cncc23)cc1,?,-23%[87.6 µM],i,-11%[87.6 µM],-17%[70.6 µM],?
CNC(=O)c1cc(C2CC2)nc2onc(C3CCN(C(=O)c4ccc(OC)cc4)CC3)c12,?,/,/,/,/,-1%
COc1ccccc1Nc1ccnc(N2CCN(C(=O)Cc3cccc(Cl)c3)CC2)n1,45µM*,?,/,?,/,?
COc1cc2c(cc1OC)C(C[C@H]1CN(S(=O)(=O)c3ccc(Cl)cc3)CC[C@H]1CC(=O)O)=NCC2,-12%,21%,i,-20%,-2%,-24%
Cc1nn(-c2ccccc2)c2c1C(C(C)C)N(C1CCN(C(=O)Cc3cccc(Cl)c3)C1)C2=O (stereo unspecified),45µM*,/,/,/,/,35µM*
O=C(N[C@H]1CCN2C(=O)c3cc(-c4ccc(F)cc4F)ccc3NC(=O)[C@@H]2C1)c1cccs1,?,-3%,i,11%,2%,?
COc1ccccc1-c1ccnc(-c2nnc(C)n2Cc2ccncc2)c1,-17%[172 µM],10%[87.6 µM],i,-2%[87.6 µM],-2%[70.6 µM],56µM*
SMILES,HEK cytotox,HEK293 viab,FLuc inh,SNCA expr inh,NPR1 antag,NIH3T3 tox
Cc1cccc(C)c1-c1nnc2ccc(C(=O)NCCc3ccccc3F)cn12,?,-9%,/,6%,/,-12%
CN1CCCN(S(=O)(=O)c2ccccc2Br)c2ccccc21,?,-9%,/,22%,/,?
O=C(c1cc2n(n1)CC(c1ccc3c(c1)OCO3)OC2)N1CCN(c2ccccc2)CC1 (stereo unspecified),?,-6%,i,?,?,?
Cn1cc(CN2CCN(c3cnccn3)CC2)c(-c2ccc(C3CCCCC3)cc2)n1,25µM*,1%,22µM*,42%,6%,79µM*
Cc1cccc(NC(=O)Nc2ccc(C)n(CC(=O)N(C)C)c2=O)c1,8%,-3%,?,57%,3%,i
Cc1ccc(CN2CCOC[C@H]2c2ncc(C(C)(C)C)[nH]2)cc1,112µM*,-11%[87.6 µM],i,1%[87.6 µM],-15%[70.6 µM],100µM*
CC(C)n1cc(CN(C)C(=O)c2cc(COc3ccccc3)on2)cn1,?,-5%,?,22%,0%,?
COc1ccc(CN2CCC(O)(c3csc(CN4CCN(C)CC4)n3)CC2)cc1,100µM*,-11%[87.6 µM],i,37%[87.6 µM],1%[70.6 µM],89µM*
CC1=C[C@@H](CNS(=O)(=O)c2cccc(F)c2)[C@H](C(C)C)C[C@H]1CC(=O)O,-31%[172 µM],5%[87.6 µM],i,-18%[87.6 µM],-1%[70.6 µM],45µM*
COc1ccc2nc(C[C@@H]3C[C@@H](C(C)C)[C@H](CN)C=C3C)[nH]c2c1,?,?,i,-12%[87.6 µM],1%[70.6 µM],71µM*
CC1(CCCCc2ccccc2)COc2ccc(C(=O)NCc3ccncc3)cc2N1 (stereo unspecified),89µM*,-6%[87.6 µM],i,-8%[87.6 µM],?,?
COCC(=O)N1CCN(C(=O)c2nc3cccnc3n(CC(C)C)c2=O)CC1,1%,-1%,/,15%,/,-11%
Cc1noc(-c2ccc(OC3CN(C(=O)c4sccc4C)C3)cc2)n1,?,-2%,i,-5%,?,?
COc1cc(F)ccc1-c1cc2c(nc1-c1ccccc1)nc(C(=O)NCCN(C)C)n2C,32µM*,-13%,i,-16%,-4%,20µM*
Cc1ccc(NC(=O)c2cc(-c3ccc[nH]3)n[nH]2)cc1C,2%,4%,7.9µM*,11%,3%,1%
O=C1COc2ccc(OCc3cncs3)nc2CN1Cc1ccc(F)cc1,112µM*,-6%[87.6 µM],i,-23%[87.6 µM],-23%[70.6 µM],?
Cc1nn(-c2ccccc2)c2c1C(C)N(C1CCN(C(=O)c3ccc(F)cc3)CC1)C2=O (stereo unspecified),?,/,/,/,/,35µM*!
COCC(=O)N[C@@H]1C=C[C@@H](c2c(C)nn(-c3ccc(C(C)(C)C)cc3)c2C)C1,40µM*,-27%[87.6 µM],?,60%[87.6 µM],-27%[70.6 µM],22µM*
CC1=C[C@@H](CN(C)CCc2ccccn2)[C@H](C(C)C)C[C@H]1Cc1nnc(-c2ccncc2)o1,79µM*,-6%,i,-21%,1%,?
O=c1c2c3c(nn2ccn1Cc1ccc(Cl)cc1)CCCC3,?,6%,i,12%,-15%,?
